Publication PMC7862700, “An all-to-all approach to the identification of sequence-specific readers for epigenetic DNA modifications on cytosine”

Legend:
Assay in all cases: DAPPL (digital affinity profiling via proximity ligation, sequencing); 10 mM Tris-HCl pH 7.5, 50 mM NaCl, 1 mM DTT, 4% glycerol, room temperature, 30 min; GST-TFs on glutathione beads, 16-mer random dsDNA library, 0.1% formaldehyde crosslink after washing; high values mean tight binding
Conditions in all cases: protein: recombinant; tags: N-terminal GST; dsDNA, one strand shown
FLI1 = target: T1, FLI1 (Homo sapiens, UniProt Q01543 1-452)
T1 sequence: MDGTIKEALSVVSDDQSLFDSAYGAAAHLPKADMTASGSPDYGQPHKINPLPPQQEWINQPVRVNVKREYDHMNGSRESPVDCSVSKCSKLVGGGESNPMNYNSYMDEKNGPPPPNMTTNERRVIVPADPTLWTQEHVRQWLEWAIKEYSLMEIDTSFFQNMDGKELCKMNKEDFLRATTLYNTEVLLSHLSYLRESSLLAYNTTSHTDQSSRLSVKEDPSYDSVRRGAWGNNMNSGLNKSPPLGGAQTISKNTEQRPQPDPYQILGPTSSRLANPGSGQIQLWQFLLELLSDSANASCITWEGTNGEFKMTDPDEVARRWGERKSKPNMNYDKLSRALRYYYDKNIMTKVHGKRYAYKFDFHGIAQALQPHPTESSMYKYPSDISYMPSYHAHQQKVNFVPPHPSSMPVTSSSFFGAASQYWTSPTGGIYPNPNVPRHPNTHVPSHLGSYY
Method in brief: (§1)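 Human transcription factors were made in yeast as GST fusions, captured on glutathione beads and barcoded with DNA. With a tag-only sample included, the pool was incubated with 200 nmole of a random double-stranded 16-mer DNA library in Tris/NaCl/DTT/glycerol buffer at room temperature for 30 min, then crosslinked with 0.1% formaldehyde after washing, ligated by proximity, amplified and sequenced. For binding signal, each hexamer's read frequency for a factor is divided by its frequency for the tag-only sample.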

ELK1 = target: T2, ELK1 (Homo sapiens, UniProt P19419 1-428)
T2 sequence: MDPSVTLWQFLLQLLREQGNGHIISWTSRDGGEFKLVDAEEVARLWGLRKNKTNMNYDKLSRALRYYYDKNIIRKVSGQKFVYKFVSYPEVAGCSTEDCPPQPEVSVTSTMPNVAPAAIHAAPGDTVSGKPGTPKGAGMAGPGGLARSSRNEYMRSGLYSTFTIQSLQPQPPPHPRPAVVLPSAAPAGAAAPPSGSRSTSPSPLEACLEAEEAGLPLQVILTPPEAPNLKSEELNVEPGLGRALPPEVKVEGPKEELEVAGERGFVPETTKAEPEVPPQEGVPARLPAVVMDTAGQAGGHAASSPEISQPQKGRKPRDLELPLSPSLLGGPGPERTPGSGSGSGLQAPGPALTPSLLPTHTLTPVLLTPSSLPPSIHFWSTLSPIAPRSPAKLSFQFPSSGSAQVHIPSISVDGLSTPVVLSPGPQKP
Method in brief: as §1

GABPA = target: T3, GABPA (Homo sapiens, UniProt Q06546 1-454)
T3 sequence: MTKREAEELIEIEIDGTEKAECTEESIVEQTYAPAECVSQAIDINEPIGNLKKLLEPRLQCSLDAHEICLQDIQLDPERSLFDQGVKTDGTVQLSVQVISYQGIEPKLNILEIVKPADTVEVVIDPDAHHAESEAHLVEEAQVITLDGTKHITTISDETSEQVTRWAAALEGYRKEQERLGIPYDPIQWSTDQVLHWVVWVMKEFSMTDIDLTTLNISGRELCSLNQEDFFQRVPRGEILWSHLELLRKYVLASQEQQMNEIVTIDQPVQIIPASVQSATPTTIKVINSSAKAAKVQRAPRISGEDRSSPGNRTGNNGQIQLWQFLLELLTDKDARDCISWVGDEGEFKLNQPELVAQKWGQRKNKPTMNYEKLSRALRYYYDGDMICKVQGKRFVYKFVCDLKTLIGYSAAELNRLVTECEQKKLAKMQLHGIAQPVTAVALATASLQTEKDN
Method in brief: as §1

ERG = target: T4, ERG (Homo sapiens, UniProt P11308 1-479)
T4 sequence: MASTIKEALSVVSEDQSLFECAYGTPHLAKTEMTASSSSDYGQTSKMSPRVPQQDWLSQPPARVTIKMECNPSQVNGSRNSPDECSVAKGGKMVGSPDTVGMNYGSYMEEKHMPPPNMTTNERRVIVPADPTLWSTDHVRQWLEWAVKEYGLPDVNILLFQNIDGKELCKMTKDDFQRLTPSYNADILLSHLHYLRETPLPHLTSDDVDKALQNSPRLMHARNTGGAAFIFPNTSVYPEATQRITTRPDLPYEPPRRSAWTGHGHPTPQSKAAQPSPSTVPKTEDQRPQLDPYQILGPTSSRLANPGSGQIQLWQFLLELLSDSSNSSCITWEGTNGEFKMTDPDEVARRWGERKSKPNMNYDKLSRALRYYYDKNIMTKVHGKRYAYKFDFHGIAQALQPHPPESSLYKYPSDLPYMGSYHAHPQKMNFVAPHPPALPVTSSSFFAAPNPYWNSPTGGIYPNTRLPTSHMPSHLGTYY
Method in brief: as §1

ELF1 = ELF1 (Homo sapiens, UniProt P32519 1-619)
ELF1, sequence (P32519 whole entry): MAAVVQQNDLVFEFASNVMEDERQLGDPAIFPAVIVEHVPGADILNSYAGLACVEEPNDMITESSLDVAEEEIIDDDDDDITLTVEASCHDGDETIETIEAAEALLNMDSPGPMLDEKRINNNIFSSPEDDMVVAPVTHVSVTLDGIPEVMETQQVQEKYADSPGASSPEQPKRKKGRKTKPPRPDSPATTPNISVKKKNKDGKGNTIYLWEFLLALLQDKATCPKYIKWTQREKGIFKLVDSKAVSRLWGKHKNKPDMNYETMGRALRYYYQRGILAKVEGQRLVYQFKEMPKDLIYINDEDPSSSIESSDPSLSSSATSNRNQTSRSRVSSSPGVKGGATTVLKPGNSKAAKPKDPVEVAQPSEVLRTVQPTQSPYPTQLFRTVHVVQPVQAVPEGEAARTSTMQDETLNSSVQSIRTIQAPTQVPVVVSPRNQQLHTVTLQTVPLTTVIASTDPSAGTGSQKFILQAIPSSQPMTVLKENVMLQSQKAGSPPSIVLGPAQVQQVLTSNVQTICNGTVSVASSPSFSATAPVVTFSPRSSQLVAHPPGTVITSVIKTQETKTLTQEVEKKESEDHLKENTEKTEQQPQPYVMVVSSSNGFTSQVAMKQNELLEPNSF
Method in brief: as §1

EHF = target: T5, EHF (Homo sapiens, UniProt Q9NZC4 1-300)
T5 sequence: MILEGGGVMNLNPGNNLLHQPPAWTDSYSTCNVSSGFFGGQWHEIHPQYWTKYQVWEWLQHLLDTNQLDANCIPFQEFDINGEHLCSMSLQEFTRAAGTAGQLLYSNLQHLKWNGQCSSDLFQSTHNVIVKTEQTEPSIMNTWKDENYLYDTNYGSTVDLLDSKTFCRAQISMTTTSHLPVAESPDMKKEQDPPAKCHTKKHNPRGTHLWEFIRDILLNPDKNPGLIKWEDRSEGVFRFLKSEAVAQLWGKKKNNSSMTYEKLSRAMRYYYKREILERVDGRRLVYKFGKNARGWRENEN
Method in brief: as §1

SPI1 = SPI1 (Homo sapiens, UniProt P17947 1-270)
Method in brief: as §1

SPIB = SPIB (Homo sapiens, UniProt Q01892 1-262)
SPIB, sequence (Q01892 whole entry): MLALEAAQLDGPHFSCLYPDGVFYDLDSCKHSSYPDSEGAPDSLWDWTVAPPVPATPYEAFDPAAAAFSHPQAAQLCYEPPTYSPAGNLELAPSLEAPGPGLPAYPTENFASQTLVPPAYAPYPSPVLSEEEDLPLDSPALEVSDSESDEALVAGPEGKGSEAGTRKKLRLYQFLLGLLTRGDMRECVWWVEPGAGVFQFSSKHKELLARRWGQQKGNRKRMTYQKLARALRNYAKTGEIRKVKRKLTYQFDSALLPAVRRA
Method in brief: as §1

ELK3 = target: T6, ELK3 (Homo sapiens, UniProt P41970 1-407)
T6 sequence: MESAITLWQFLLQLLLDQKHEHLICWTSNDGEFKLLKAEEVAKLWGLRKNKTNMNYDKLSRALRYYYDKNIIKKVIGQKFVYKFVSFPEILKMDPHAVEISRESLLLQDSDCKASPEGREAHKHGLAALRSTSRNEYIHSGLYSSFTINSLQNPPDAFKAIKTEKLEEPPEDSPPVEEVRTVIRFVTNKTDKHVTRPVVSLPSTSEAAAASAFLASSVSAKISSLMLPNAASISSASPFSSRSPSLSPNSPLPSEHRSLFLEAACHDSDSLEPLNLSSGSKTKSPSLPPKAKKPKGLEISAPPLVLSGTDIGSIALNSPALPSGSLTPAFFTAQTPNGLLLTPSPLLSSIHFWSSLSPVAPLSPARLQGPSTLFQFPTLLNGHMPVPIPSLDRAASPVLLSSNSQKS
Method in brief: as §1

Row | Sequence | binding signal (FLI1) | binding signal (ELK1) | binding signal (GABPA) | binding signal (ERG) | binding signal (ELF1) | binding signal (EHF) | binding signal (SPI1) | binding signal (SPIB) | binding signal (ELK3)
1 | TCAATA | 1.21 fold enrichment (6-mer frequency, TF over GST control) | 1.17 fold enrichment (6-mer frequency, TF over GST control) | 1.24 fold enrichment (6-mer frequency, TF over GST control) | 1.14 fold enrichment (6-mer frequency, TF over GST control) | 1.17 fold enrichment (6-mer frequency, TF over GST control) | 1.14 fold enrichment (6-mer frequency, TF over GST control) | 1.23 fold enrichment (6-mer frequency, TF over GST control) | 1.06 fold enrichment (6-mer frequency, TF over GST control) | 1.2 fold enrichment (6-mer frequency, TF over GST control)
2 | CCCCAA | 1.1 fold enrichment (6-mer frequency, TF over GST control) | 1.16 fold enrichment (6-mer frequency, TF over GST control) | 1.16 fold enrichment (6-mer frequency, TF over GST control) | 1.18 fold enrichment (6-mer frequency, TF over GST control) | 1.19 fold enrichment (6-mer frequency, TF over GST control) | 1.23 fold enrichment (6-mer frequency, TF over GST control) | 1.2 fold enrichment (6-mer frequency, TF over GST control) | 1.07 fold enrichment (6-mer frequency, TF over GST control) | 1.09 fold enrichment (6-mer frequency, TF over GST control)
3 | TTATGG | 1.42 fold enrichment (6-mer frequency, TF over GST control) | 1.39 fold enrichment (6-mer frequency, TF over GST control) | 1.39 fold enrichment (6-mer frequency, TF over GST control) | 1.3 fold enrichment (6-mer frequency, TF over GST control) | 1.3 fold enrichment (6-mer frequency, TF over GST control) | 1.46 fold enrichment (6-mer frequency, TF over GST control) | 1.34 fold enrichment (6-mer frequency, TF over GST control) | 1.44 fold enrichment (6-mer frequency, TF over GST control) | 1.39 fold enrichment (6-mer frequency, TF over GST control)
4 | CCCATT | 1.36 fold enrichment (6-mer frequency, TF over GST control) | 1.25 fold enrichment (6-mer frequency, TF over GST control) | 1.46 fold enrichment (6-mer frequency, TF over GST control) | 1.41 fold enrichment (6-mer frequency, TF over GST control) | 1.39 fold enrichment (6-mer frequency, TF over GST control) | 1.24 fold enrichment (6-mer frequency, TF over GST control) | 1.47 fold enrichment (6-mer frequency, TF over GST control) | 1.27 fold enrichment (6-mer frequency, TF over GST control) | 1.41 fold enrichment (6-mer frequency, TF over GST control)
5 | ACGGAT | 1.27 fold enrichment (6-mer frequency, TF over GST control) | 1.21 fold enrichment (6-mer frequency, TF over GST control) | 1.21 fold enrichment (6-mer frequency, TF over GST control) | 1.37 fold enrichment (6-mer frequency, TF over GST control) | 1.22 fold enrichment (6-mer frequency, TF over GST control) | 1.3 fold enrichment (6-mer frequency, TF over GST control) | 1.2 fold enrichment (6-mer frequency, TF over GST control) | 1.19 fold enrichment (6-mer frequency, TF over GST control) | 1.29 fold enrichment (6-mer frequency, TF over GST control)
6 | TTTATA | 1.32 fold enrichment (6-mer frequency, TF over GST control) | 1.27 fold enrichment (6-mer frequency, TF over GST control) | 1.36 fold enrichment (6-mer frequency, TF over GST control) | 1.29 fold enrichment (6-mer frequency, TF over GST control) | 1.23 fold enrichment (6-mer frequency, TF over GST control) | 1.4 fold enrichment (6-mer frequency, TF over GST control) | 1.34 fold enrichment (6-mer frequency, TF over GST control) | 1.33 fold enrichment (6-mer frequency, TF over GST control) | 1.28 fold enrichment (6-mer frequency, TF over GST control)
7 | TTAGCT | 1.13 fold enrichment (6-mer frequency, TF over GST control) | 1.21 fold enrichment (6-mer frequency, TF over GST control) | 1.23 fold enrichment (6-mer frequency, TF over GST control) | 1.15 fold enrichment (6-mer frequency, TF over GST control) | 1.27 fold enrichment (6-mer frequency, TF over GST control) | 1.2 fold enrichment (6-mer frequency, TF over GST control) | 1.2 fold enrichment (6-mer frequency, TF over GST control) | 1.19 fold enrichment (6-mer frequency, TF over GST control) | 1.18 fold enrichment (6-mer frequency, TF over GST control)
